From the supplement of paper PMC12340641

Columns and labels:
[1] = target: IKZF1 (dCK*-IKZF1 fusion in HEK293FT) (UniProt Q13422); assay: inhibition of IKZF1 HTRF signal (DMSO = 0%, pomalidomide 10 uM = 100%); higher = lower IKZF1 protein level; conditions: compound concentration: 5 uM, overnight (~20 h)
In short: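 Compound was tested at 5 μM in single wells on HEK293FT cells (2000/well, 384-well) stably carrying an IKZF1 fusion, overnight at 37 °C. Total IKZF1 was measured in lysates with a commercial HTRF antibody kit as the background-subtracted 665/620 nm time-resolved FRET ratio. The reported figure is percent inhibition of IKZF1 signal, scaled per plate between vehicle and a reference degrader. The vehicle anchor was 0% and the degrader anchor 100%.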

HEK293FT dCK*-only = assay: relative growth in counter assay (no AraC = 100%, AraC + DMSO = 0%); higher = more growth rescue independent of IKZF1; conditions: compound concentration: 5 uM; AraC concentration: 0.3 uM; overnight pretreatment + 4 days AraC
In short: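 For this counter assay, relative growth was normalised on each plate to two kinds of reference wells. HEK293FT cells expressing only an engineered kinase construct (300/well, 384-well) were treated with 5 μM compound 2 h after seeding, then after overnight at 37 °C with a nucleoside suicide substrate at 0.3 μM plus medium for 4 days. On day 5, Hoechst 33342-stained nuclei were counted by imaging, taking wells without suicide substrate as 100% and substrate plus vehicle as 0%.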

HEK293FT dCK*-IKZF1 = assay: relative growth recovery (pomalidomide 10 uM = 100%, DMSO = 0%); higher = more growth rescue (IKZF1 fusion degradation); conditions: compound concentration: 5 uM; AraC concentration: 0.3 uM; overnight pretreatment + 4 days AraC
In short: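 On day 5, whole-well imaging was used to count Hoechst 33342-stained nuclei of HEK293FT cells stably carrying a deoxycytidine kinase–IKZF1 fusion. These cells had received 5 μM compound 2 h after seeding, followed after overnight at 37 °C by a nucleoside suicide substrate at 0.3 μM plus medium for 4 days. Growth recovery was normalised on each plate against a reference degrader and vehicle, which defined 100% and 0%, and values are duplicate means from separate days.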

Sequence of IKZF1 (dCK*-IKZF1 fusion in HEK293FT) (Q13422 whole entry, looked up, the tested form may be a part): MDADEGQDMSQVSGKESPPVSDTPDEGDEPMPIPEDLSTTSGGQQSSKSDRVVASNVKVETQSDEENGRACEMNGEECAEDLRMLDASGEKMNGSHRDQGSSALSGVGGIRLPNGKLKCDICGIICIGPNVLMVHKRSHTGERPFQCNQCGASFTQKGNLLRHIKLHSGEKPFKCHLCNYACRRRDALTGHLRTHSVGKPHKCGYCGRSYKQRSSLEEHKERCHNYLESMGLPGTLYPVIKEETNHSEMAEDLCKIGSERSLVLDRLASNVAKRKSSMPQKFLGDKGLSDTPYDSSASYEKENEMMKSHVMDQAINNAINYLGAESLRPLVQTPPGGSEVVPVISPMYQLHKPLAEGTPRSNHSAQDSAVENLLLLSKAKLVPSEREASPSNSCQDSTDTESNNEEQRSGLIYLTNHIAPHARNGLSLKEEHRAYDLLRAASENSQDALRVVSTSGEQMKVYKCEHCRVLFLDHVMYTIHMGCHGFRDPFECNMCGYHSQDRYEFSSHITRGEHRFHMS

| Compound | inhibition of IKZF1 HTRF signal [1] [%] | relative growth in counter assay (HEK293FT dCK*-only) [%] | relative growth recovery (HEK293FT dCK*-IKZF1) [%] |
| --- | --- | --- | --- |
| CC(C)c1ccc(-c2cc(=O)c3ccccc3o2)cc1 | -25.6 | -5.2 | 0.225 |
| Cc1ccc(/C=C2\CNC/C(=C\c3ccc(C)cc3)C2=O)cc1 | -70 | -34.5 | -12.6 |
| CN1CCN(CCCN2c3ccccc3Sc3ccc(C(F)(F)F)cc32)CC1 | 5.07 | 23.1 | 3.05 |
| COc1ccc(CN2CCN(C(c3ccc(F)cc3)c3ccc(F)cc3)CC2)c(OC)c1OC | -50.6 | 1.19 | 0.625 |
| Oc1ccc(Cl)c2cccnc12 | -32.6 | -6.2 | -1.79 |
| Nc1nc(=O)n([C@H]2C[C@H](O)[C@@H](CO)O2)cc1F [5-Fluoro-2'-deoxycytidine] | -4.07 | -26.3 | -8.98 |
| CO[C@H]1O[C@@H]2O[C@@]3(C)CC[C@H]4[C@H](C)CC[C@@H]([C@H]1C)[C@@]24OO3 [Artemether] | -26.4 | -14.4 | -5.75 |
| COc1cccc2c1C(=O)c1c(O)c3c(c(O)c1C2=O)C[C@@](O)(C(=O)CO)C[C@@H]3O[C@H]1C[C@H](N)[C@H](O[C@@H]2CCCCO2)[C@H](C)O1 [Pirarubicin] | 37.3 | -33.8 | -13.1 |
| CO[C@@]12[C@@H]3NC3CN1C1=C(C(=O)C(N)=C(C)C1=O)[C@@H]2COC(N)=O (stereo partly specified) | -1.54 | -33.6 | -12.9 |
| COc1ncnc(NS(=O)(=O)c2ccc(N)cc2)c1OC | -56.1 | -8.08 | 0.355 |
| COc1cc([C@@H]2c3cc4c(cc3C(O[C@@H]3O[C@@H]5CO[C@@H](c6cccs6)OC5[C@H](O)[C@H]3O)C3COC(=O)[C@@H]32)OCO4)cc(OC)c1O (stereo partly specified) | 16.8 | -34.5 | -13.1 |
| O=C(NC(NC(=S)Nc1ccc(F)c([N+](=O)[O-])c1)C(Cl)(Cl)Cl)C(c1ccccc1)c1ccccc1 (stereo unspecified) | -19.4 | -20.4 | -10.6 |
| COc1ccc(NC(=O)c2ccc(-c3ccc(-c4noc(C)n4)cc3C)cc2)cc1N1CCN(C)CC1 | -35.8 | -19.7 | 1.76 |
| CCN(CCCCCOCC(=O)N[C@H](C(=O)N1C[C@H](O)C[C@H]1C(=O)N[C@@H](C)c1ccc(-c2scnc2C)cc1)C(C)(C)C)CCOc1ccc(C(=O)c2c(-c3ccc(O)cc3)sc3cc(O)ccc23)cc1 | 3.72 | 13.8 | 11 |
| O=C(O)c1cc(/N=N/c2ccc(O)c(C(=O)O)c2)ccc1O | -32.5 | -4.73 | 3.38 |
| CN1CCCCC1CCN1c2ccccc2Sc2ccc(S(C)=O)cc21 (stereo unspecified) [mesoridazine besylate] | -49.8 | 10.8 | -0.555 |

| Compound | inhibition of IKZF1 HTRF signal [1] [%] | relative growth in counter assay (HEK293FT dCK*-only) [%] | relative growth recovery (HEK293FT dCK*-IKZF1) [%] |
| --- | --- | --- | --- |
| Cc1coc2c1C(=O)C(=O)c1c-2ccc2c1CCCC2(C)C [Tanshinone IIA (Tanshinone B)] | 18.3 | 5.29 | 0.345 |
| CN(C)CCCN1c2ccccc2Sc2ccccc21 | -35.6 | 5.27 | -2.24 |
| O=C(Nc1cc(C(F)(F)F)ccc1O)Nc1cc(C(F)(F)F)ccc1O | -27.7 | -5.68 | -1.77 |
| Cc1cc(Nc2ncc(Cl)c(Nc3ccccc3S(=O)(=O)C(C)C)n2)c(OC(C)C)cc1C1CCN(CC(=O)NCCOCCOCCOCCOCCOCCNc2cccc3c2C(=O)N(C2CCC(=O)NC2=O)C3=O)CC1 (stereo unspecified) | 54.5 | 6.9 | 64.6 |
| CCOC(=O)C1=C(C)NC(C)=C(C(=O)OC)C1c1cccc([N+](=O)[O-])c1 (stereo unspecified) | -32.3 | -1.02 | 2.87 |
| Nc1cc(N2CCCCC2)nc(N)[n+]1[O-] | -27.1 | -5.79 | -0.55 |
| Oc1cc(CNC(=S)/C=C/c2cc(O)c(O)c(Br)c2)cc(O)c1O | -32.2 | -34.9 | -11.9 |
| CCN(CC)CCCC(C)Nc1ccnc2cc(Cl)ccc12 (stereo unspecified) [Chloroquine Diphosphate] | -13.4 | 1.31 | 0.365 |
| CO[C@H]1/C=C/O[C@@]2(C)Oc3c(C)c(O)c4c(O)c(c5c(c4c3C2=O)=NC2(CCN(CC(C)C)CC2)N=5)NC(=O)C(C)=CC=CC(C)[C@H](O)[C@@H](C)[C@@H](O)[C@@H](C)[C@H](OC(C)=O)[C@@H]1C (stereo partly specified) [Rifabutin] | 0.83 | 3.92 | -0.05 |
| OCCN1CCN(CCCN2c3ccccc3Sc3ccc(C(F)(F)F)cc32)CC1 | -11.9 | 12 | 3.6 |
| O=C(/C=C/c1ccc2ccccc2n1)c1ccncc1 | -36.5 | -35.1 | -15 |
| COc1cc(N2CCN(C)CC2)ccc1Nc1nccc(-c2cn(C)c3cnccc23)n1 | -30.7 | -9.1 | -0.12 |
| CC(C)(C)c1ccc(C(O)CCCN2CCC(C(O)(c3ccccc3)c3ccccc3)CC2)cc1 (stereo unspecified) | -24.6 | -9.63 | -1.42 |
| Clc1ccc(C(Cn2ccnc2)OCc2c(Cl)cccc2Cl)c(Cl)c1 (stereo unspecified) [Isoconazole nitrate (Travogen)] | -10.4 | 0.7 | -3.42 |
| CC/C(=C(\c1ccc(O)cc1)c1ccc(OCCN(C)C(=O)COCCOCCOCCOc2cccc(C(=O)c3csc([C@@H]4CCCN4C(=O)[C@@H](NC(=O)[C@H](C)NC)C4CCCCC4)n3)c2)cc1)c1ccccc1 | 13.9 | -31.8 | -11.5 |
| CN(C)C1CCN(C(=O)c2ccc(NC(=O)Nc3ccc(-c4nc(N5CCOCC5)nc(N5CCOCC5)n4)cc3)cc2)CC1 | 27.3 | -6.76 | -0.95 |
